The text below walks through data of PubChem BioAssay AID493200 (National Center for Advancing Translational Sciences (NCATS), 2011).

Inconclusive results are not listed. A call without a number means that no potency is given here. Calls of active or inactive are those of the source. Calls follow the shape of the dose curve; as a rule, active = well fitted activation curve with a large enough effect; inconclusive = small, poorly fitted or top-dose-only effect; inactive = no such curve, though single readings can be large or run the other way.
Potency is read from the fitted curve at half-maximal effect.

This assay in a line: qHTS Assay for Rab9 Promoter Activators: Initial hit validation from the primary screen. The settings on record: Huh7 Rab9 promoter luciferase reporter, 24 h; series mostly up to 46.1 µM. Summed up: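 Luciferase signal, read 10 min after Amplite reagent, reports Rab9 promoter activation. Compounds in DMSO were applied for 24 h at 37C to Rab9-luciferase Huh7 cells, pre-incubated 2 h in reduced-serum medium with 10% FBS.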
For the compound `N#C/C(=N\Nc1ccc(Cl)cc1)C(=N)N1CCCCC1`, the Potency is 223 nM (active).

With `CCN(C(=O)COC(=O)c1ccc(C=O)cc1)c1c(N)n(Cc2ccccc2)c(=O)[nH]c1=O`, the Potency result was “inactive”.

As to `CCCCn1c(CCNC(=O)c2cccs2)nc2ccccc21`, the Potency entry was “inactive”.

In the case of `Cc1ccc(C2C3=C(CC(C)(C)CC3=O)N(CCN3CCOCC3)C3=C2C(=O)CC(C)(C)C3)cc1`, the Potency result is “inactive”.

In the case of `Cc1cccc(NC(=O)CSc2nc3ccccc3o2)c1`, the Potency entry was “inactive”.

For the compound `Cc1nc(SCC(=O)NC(=O)NC(C)(C)C)nc(C)c1C`, the Potency result is “inactive”.

As for `CC1CCCN(S(=O)(=O)c2ccc(C(=O)Nc3nnc(-c4ccncc4)o3)cc2)C1` (configuration not stated), the Potency result is “inactive”.

With `Cc1ccc(NC(=O)c2cccc(N3C(=O)CCC3=O)c2)nc1`, the Potency entry is “inactive”.

For `CCCCCCC(=O)Nc1ccc(C(=O)N/N=C/c2cccnc2)cc1`, the Potency result is “inactive”.

Take `Cc1nc(-c2ccc(S(=O)(=O)Oc3ccc(Cl)cc3Cl)s2)cs1`: the Potency result was “inactive”.

`COc1ccc(NC(=O)CCCN2C(=O)C(c3ccccc3)Oc3cccnc32)cc1OC` (configuration not stated): the Potency result is “inactive”.

In the case of `CCc1cc2c(N=Nc3c(O)[nH]c4ccccc34)ncnc2s1`, the Potency result is “inactive”.

Regarding `CC(C)(C)C(=O)N/C(N)=N/c1nc2ccccc2o1`, the Potency was 628 nM (active).

With `S=C1NCN(CCc2ccccc2)CN1Cc1ccccc1`, the Potency entry was “inactive”.

For the compound `CCOc1ccc(S(=O)(=O)NCc2ccccc2)cc1C(N)=O`, the Potency result was “inactive”.

For `O=C(COC(=O)c1ccc(-c2nnc(-c3ccccc3)o2)cc1)c1ccccc1`, the Potency was 396 nM (active).

With `N#C/C(=C\c1ccc[nH]1)C(=O)Nc1ccccc1Cl`, the Potency is 3530 nM (active).

In the case of `Cc1ccc(C(=O)NCc2ccc3c(c2)OCO3)cc1C`, the Potency is 25000 nM (active).

As for `Cc1noc(/C=C/N(C)C)c1S(=O)(=O)N1CCCC(C(=O)N2CCCCC2)C1` (configuration not stated), the Potency entry is “inactive”.

For `O=C(CCCN1C(=O)C(c2ccccc2)Oc2cccnc21)Nc1ccccc1Cl` (configuration not stated), the Potency entry is “inactive”.

For the compound `COc1cccc(C(C(=O)NC2CCCC2)N(CCC(C)C)C(=O)CCC(=O)Nc2cc(C)on2)c1` (configuration not stated), the Potency entry is “inactive”.

In the case of `CCOC(=O)C1(Cc2cccc(Cl)c2)CCCN(C(=O)CCSC)C1` (configuration not stated), the Potency entry is “inactive”.

As for `Cc1cc(C)cc(N(CC(=O)NC2CCCC2)C(=O)CNC(=O)c2ccco2)c1`, the Potency result was “inactive”.

Consider `CC(C)C1(CCNC(=O)c2cccs2)CCOC(C)(C)C1` (configuration not stated), for which the Potency result was “inactive”.

Take `CC1CN(C(=O)c2ccncc2)CC(C)O1` (configuration not stated): the Potency entry was “inactive”.

As to `CCN(Cc1nc2cc(Cl)ccc2c(=O)[nH]1)C(=O)C1CC(=O)N(c2cccc3ccccc23)C1` (configuration not stated), the Potency entry was “inactive”.

As for `CCN(CC)S(=O)(=O)c1ccc(NCc2ccccn2)nc1`, the Potency result was “inactive”.

On to `O=C(c1cccc(Oc2ccc([N+](=O)[O-])cc2)c1)N1CCOCC1`, for which the Potency result is “inactive”.

As to `COc1ccc(/C=C\c2onc(C)c2S(=O)(=O)N2CCC(C(=O)NCCC(C)C)CC2)cc1`, the Potency result was “inactive”.

`COc1ccc(C2(CNC(=O)/C=C/c3ccco3)CCCC2)cc1OC`: the Potency entry was “inactive”.

Take `Cc1nc(-c2ccccn2)sc1C(=O)Nc1ccc(F)cc1F`: the Potency is 9960 nM (active).

In the case of `CC(C)(C)NC(=S)NNC(=O)c1ccc2ncccc2c1`, the Potency was 1770 nM (active).
